From the supplement of paper PMC6555819

Assays:
Assay in all cases: PBM binding z-score (relative to random genomic background probes); higher = stronger binding; sequences stand for … in GC…GCGATTGACAGCGTAGAATGAAGG
[1] = system: FXR:RXRa (NR concentration 270 nM, RXRa partner concentration 90 nM)
Outline: (§1)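 The probes on custom Agilent 4×180K protein-binding microarrays were double-stranded, with 34-nt variable regions bearing direct-repeat seeds, single-nucleotide variants, half-site ablations and random human genomic background sequences. Incubation lasted 1 h with ligand-free nuclear receptor dimers in PBS pH 7.4, 2% milk, 0.02% Triton X-100, 1 mM DTT, 0.2 mg/mL BSA and 0.4 mg/ml salmon testes DNA. Antibodies against each partner (one per run) detected bound dimers, and fluorescence scans were regression-normalized. Binding z-scores take the random background probes as reference.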

[2] = system: LXRa:RXRa (NR concentration 270 nM, RXRa partner concentration 90 nM)
Outline: as §1

[3] = system: LXRa homodimer (NR concentration 270 nM)
Outline: as §1

[4] = system: LXRb:RXRa (NR concentration 270 nM, RXRa partner concentration 90 nM)
Outline: as §1

[5] = system: LXRb homodimer (NR concentration 270 nM)
Outline: as §1

[6] = system: PPARa:RXRa (NR concentration 270 nM, RXRa partner concentration 90 nM)
Outline: as §1

[7] = system: PPARg:RXRa (NR concentration 180 nM, RXRa partner concentration 90 nM)
Outline: as §1

[8] = system: PPARg:RXRa 270nM:90nM, anti-RXR (NR concentration 270 nM, RXRa partner concentration 90 nM)
Outline: as §1

[9] = system: PPARg:RXRa 30nM:10nM, anti-RXR (NR concentration 30 nM, RXRa partner concentration 10 nM)
Outline: as §1

[10] = system: PPARg:RXRa 90nM:30nM, anti-RXR (NR concentration 90 nM, RXRa partner concentration 30 nM)
Outline: as §1

[11] = system: PPARg:RXRa DBDmut IVT, anti-RXR (DBD mutation: RXRa K156A/R161A, NR concentration 270 nM, RXRa partner concentration 90 nM)
Outline: as §1

[12] = system: PPARg:RXRa IVT, anti-PPARg (NR concentration 270 nM, RXRa partner concentration 90 nM)
Outline: as §1

[13] = system: PPARg DBDmut:RXRa IVT, anti-PPARg (DBD mutation: PPARg1 K132A/R137A, NR concentration 270 nM, RXRa partner concentration 90 nM)
Outline: as §1

[14] = system: PPARg DBDmut IVT, anti-PPARg (DBD mutation: PPARg1 K132A/R137A, NR concentration 270 nM)
Outline: as §1

[15] = system: PPARg homodimer (NR concentration 180 nM)
Outline: as §1

[16] = system: PXR:RXRa (NR concentration 270 nM, RXRa partner concentration 90 nM)
Outline: as §1

[17] = system: PXR homodimer (NR concentration 270 nM)
Outline: as §1

[18] = system: RARa:RXR (NR concentration 270 nM, RXRa partner concentration 90 nM)
Outline: as §1

[19] = system: RARa homodimer (NR concentration 270 nM)
Outline: as §1

[20] = system: RARb:RXRa (NR concentration 270 nM, RXRa partner concentration 90 nM)
Outline: as §1

Sequence	PBM binding z-score [1]	PBM binding z-score [2]	PBM binding z-score [3]	PBM binding z-score [4]	PBM binding z-score [5]	PBM binding z-score [6]	PBM binding z-score [7]	PBM binding z-score [8]	PBM binding z-score [9]	PBM binding z-score [10]	PBM binding z-score [11]	PBM binding z-score [12]	PBM binding z-score [13]	PBM binding z-score [14]	PBM binding z-score [15]	PBM binding z-score [16]	PBM binding z-score [17]	PBM binding z-score [18]	PBM binding z-score [19]	PBM binding z-score [20]
CGAACTAGGTCAATGACAGTGAATCTCCGCACGC	3.48	2.25	0.283	1.56	-0.147	4.35	6.92	5.8	2.99	5.2	7.95	7.88	1.44	0.0144	1.11	1.01	0.0387	1.71	0.201	3.68
TAGCCTAGGTAATTCAGGGGCCAGTATAGAAAGC	-0.449	-0.444	-0.517	-0.109	-0.53	-0.0424	0.145	-0.169	-0.327	-0.103	-0.0164	0.234	0.0188	-0.116	-0.334	-0.507	-0.545	-0.256	-0.299	0.0227
CAAACTAGGTCCAGGTCAAAGTCGGTTTGTGCCA	2.21	2.36	1.47	1.98	0.0545	3.29	2.6	3.28	0.928	2.59	3.43	3.67	0.261	-0.192	1.29	2.57	0.685	2.22	0.417	2.9
ACTATTAGTTGTGACGAGGGCAACCGATAGGTTG	-0.101	-0.0626	-0.0175	-0.0591	-0.181	0.388	0.623	0.256	-0.152	0.259	0.298	0.518	0.938	1.19	0.35	0.597	-0.0621	0.536	0.293	1.06
CCTGCTGGGCCATTCAGAGGTCATTGATCATATG	2.79	4.29	6.46	4.01	0.198	3.65	0.755	1.86	0.0618	1.15	0.632	1.28	-1.02	-0.733	1.68	4.82	2.03	4.69	-0.506	3.23
TCGAGTAGGTTACCAATGGGGCAGTCAGCTTTCT	0.254	0.465	-0.934	0.266	-0.413	1.05	0.211	1.04	1.06	0.984	3.11	2.43	-0.721	-1.01	-0.432	-0.103	-1.34	0.0626	-1.21	0.908
GGAACGAGGGCATCCGAGTTGATAGCATGGCGAT	1.24	0.897	-0.543	-0.129	-0.874	1.53	1.15	0.688	-0.271	-0.0258	2.9	2.23	-0.317	-0.705	-0.0747	3.67	0.048	0.949	-0.37	1.78
TCTAGTTGGACAAAGGTCACACACTCGAAATGCG	5.55	5.75	3.58	5.38	1.83	6.21	9.82	8.72	9.32	9.4	2.65	5.02	0.884	1.01	4.09	5.7	1.81	6.59	2.98	5.11
CCTATTAGTTGACCCTAAGGGCAACCGAAGCTCG	4.38	3.57	1.02	3.56	1.04	4.53	1.6	3.34	0.981	2.19	0.775	1.82	0.412	0.556	3.19	4.25	1.16	4.62	2.32	2.93
CGAACTTGGTCAAGGACAGTGAATCTCCGCACGC	0.162	-0.375	-0.73	-0.622	-1.03	-0.114	0.382	0.0325	-0.999	-0.567	1.01	0.689	-0.557	-0.422	-0.784	-0.25	-0.515	-0.377	-0.435	1.34
CCGAGAAGGTTATGGGGCATTCAGGCAACGGTGA	1.63	1.52	0.000193	1.24	-0.242	2.89	1.15	1.75	-0.0865	0.883	0.959	1.38	-0.265	-0.895	1.08	0.668	0.111	1.54	-0.0567	2.08
TCTTGCAGGCCAGAGGGTCACTCAAGAGGTACGG	1.13	1.04	-0.621	1.3	-0.52	2.81	1.99	3.39	2.63	3.38	1.23	1.74	0.108	0.193	1.21	1.65	-0.469	2.21	-0.686	2.44
CCTAGTTGGTCATGAGGTCACACACCGGATATGA	4.57	4.17	2.56	4	0.753	4.65	4.15	4.5	2.25	3.46	2.85	4.41	1.13	0.4	4.56	5.34	2.23	5.4	2.94	4.14
CCGACAGGGGCAAAGGTTACCATACTCAGTACGA	2.65	2.32	-0.14	2.73	-0.622	4.74	7.39	7.14	5.17	7.95	0.215	3.27	-0.209	-0.953	1.78	3.35	-0.101	5.32	-0.576	2.89
CCTTACGGGTCACTACAGGTTATAGCATCGGAGT	4.92	8	2.22	6.14	0.211	4.69	3.41	3.84	1.46	2.62	2.72	3.21	0.858	0.751	1.99	4.52	0.327	4.47	1.02	3.91
